This passage reports Potency results from PubChem BioAssay (Tox21).

Values joined by “and” are separate entries in the source; they are usually repeats but may differ in a detail not shown here. Equal entries are not always repeated. Inconclusive results are not listed. Where a call stands in place of a potency, no number is given. A structure can be active in one record and inactive in another. Active and inactive are the calls of the source. The call rests on the fitted dose curve; in most records, active means well fitted cell-killing curve with a large enough effect in the repeat runs; inconclusive means weak or mixed curves, or effect the other way; inactive means no such curve, though single readings can be large or run the other way.
Potency means the concentration at half of the fitted maximal effect.

This test in a line: qHTS assay to identify small molecule agonists of the estrogen receptor alpha (ER-alpha) signaling pathway in the presence of an antagonist - cell viability counter screen (AID 1259386). Further: nearly all actives have a fitted effect of over 30% in size. Particulars: VM7Luc4E2 viability, CellTiter-Fluor fluorescence, 22 h; series mostly up to 92.4 µM. An outline of the steps: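 VM7Luc4E2 cells (endogenous full-length ER-alpha, 4×ERE-luciferase) were held 5 days in phenol red-free medium with 10% charcoal-stripped FBS, plated, then given 10.0nM ICI-182,780 and compounds at 15 concentrations for 22hr at 37C; viability read by CellTiter-Fluor fluorescence.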
Background: In qHTS, concentration-response curves come from the screen itself.
Consider `ClCC(Cl)CCl`, for which the Potency result was “inactive”.
`N#Cc1nn(-c2c(Cl)cc(C(F)(F)F)cc2Cl)c(N)c1S(=O)C(F)(F)F` (stereo not drawn): the Potency is 21.8 µM (active) and 29.8 µM (active).
Consider `CC[n+]1c(-c2ccccc2)c2cc(N)ccc2c2ccc(N)cc21`, for which the Potency is 48.3 µM (active) and 26.6 µM (active).
Next, `O=[N+]([O-])c1ccc(Cl)c([N+](=O)[O-])c1`: 31.1 µM (active) and 27.3 µM (active); `CCCCSP(=O)(SCCCC)SCCCC`: “inactive”; `O=[N+]([O-])c1ccc(Nc2ccccc2)cc1`: 27.5 µM (active) and 27.3 µM (active).
Consider `C[N+](C)(C)CC(=O)[O-]`, for which the Potency result was “inactive”.
The result for `CCCCOCCOC(C)=O` reads “inactive”; that for `CC(C)(O)C#N`, “inactive”.
The result for `c1ccc(C2CO2)cc1` (stereo not drawn) reads “inactive”.
The result for `O=C(O)CF` reads “inactive”; that for `CC1(C)Cc2cccc(O)c2O1`, “inactive”; that for `NC(=O)CN1CCCC1=O`, “inactive”.
For the molecule `Clc1cccc(C(Cl)(Cl)Cl)n1`, the Potency result was “inactive”.
Next, `Clc1cccc(Cl)c1`: “inactive”.
Next, `COP(=S)(OC)SCn1nnc2ccccc2c1=O`: “inactive”; `Clc1ccc(C(Cl)(Cl)Cl)cc1`: “inactive”; `CC1CC(=O)O1` (stereo not drawn): “inactive”.
On to `O=S(=O)(O)C(F)(F)C(F)(F)C(F)(F)C(F)(F)C(F)(F)C(F)(F)C(F)(F)C(F)(F)F`, for which the Potency entry is “inactive”.
The result for `COc1ccc(O)c(C(C)(C)C)c1` reads “inactive”; that for `CCCCCCCC[N+](C)(CCCCCCCC)CCCCCCCC`, 21.6 µM (active) and 6.87 µM (active) and 30.6 µM (active).
Regarding `Nc1ccc2ccccc2c1`, the Potency result was “inactive”.
Next, `COP(=O)(NC(C)=O)SC` (stereo not drawn): “inactive”; `CCOP(=O)(O)OCC` (tested in a mixture with another compound): “inactive and 60.6 µM (active)”.
Next, `CCC[CH2][Sn]([Cl])([Cl])[CH2]CCC`: 1.96 µM (active) and 2.17 µM (active); `Cl`: “inactive”; `CC(C)(O)C(=O)Nc1ccc([N+](=O)[O-])c(C(F)(F)F)c1`: “inactive”.
Next, `C[C@]12CCC(=O)C=C1CC[C@@H]1[C@@H]2CC[C@@]2(C)[C@H]1CC[C@]2(C)O`: “inactive”; `NN=C(N)N`: “inactive”; `CCOP(=S)(OCC)SCSC(C)(C)C`: “inactive”.
On to `O=P(OCCCl)(OCCCl)OCCCl`, for which the Potency result was “inactive”.
On to `CC1=C(C(=O)Nc2ccccc2)SCCO1`, for which the Potency result was “inactive”.
The result for `O=NN1CCOCC1` reads “inactive”.
Next, `CNC(=S)S`: “inactive”; `CC(C)Nc1ccc(Nc2ccccc2)cc1`: 60.9 µM (active); `C[N+](C)(C)C`: “inactive”.
The result for `CCCCOCC1CO1` (stereo not drawn) reads “inactive”; that for `CCCCC(C#N)(Cn1cncn1)c1ccc(Cl)cc1` (stereo not drawn), “inactive”.
